In ChEMBL document CHEMBL3433997, “St. Jude Leishmania screening dataset” (2016):

Key:
Assay type in all cases: functional
[1] = target: Solute carrier family 2, facilitated glucose transporter member 1 (Homo sapiens) (UniProt P11166); experiment: ST_JUDE_LEISH: Cytotoxicity at 2uM final concentration against transgenic Leishmania Mexicana promastigotes LmGLUT1 that are glucose transport deficient and complemented with the human glucose transporter GLUT1. Activity is measured by DNA content using SYBR green in vitro
Chain of Solute carrier family 2, facilitated glucose transporter member 1 (Homo sapiens) (P11166 whole entry): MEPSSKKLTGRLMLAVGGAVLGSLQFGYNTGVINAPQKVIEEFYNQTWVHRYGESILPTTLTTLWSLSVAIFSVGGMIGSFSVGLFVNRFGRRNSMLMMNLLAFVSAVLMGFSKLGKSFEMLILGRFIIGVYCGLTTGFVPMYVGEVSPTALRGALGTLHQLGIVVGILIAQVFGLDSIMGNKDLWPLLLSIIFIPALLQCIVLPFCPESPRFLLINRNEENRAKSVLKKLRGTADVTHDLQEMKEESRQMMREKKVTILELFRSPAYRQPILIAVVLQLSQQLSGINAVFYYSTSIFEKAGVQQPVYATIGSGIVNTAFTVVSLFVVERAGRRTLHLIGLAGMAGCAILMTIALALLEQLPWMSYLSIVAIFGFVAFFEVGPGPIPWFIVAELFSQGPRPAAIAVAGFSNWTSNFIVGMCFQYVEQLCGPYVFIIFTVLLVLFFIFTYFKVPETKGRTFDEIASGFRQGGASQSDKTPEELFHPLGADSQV

[2] = target: Hexose transporter 1 (Plasmodium falciparum) (UniProt O97467); experiment: ST_JUDE_LEISH: Cytotoxicity at 2uM final concentration against transgenic Leishmania Mexicana promastigotes LmPfHT that are glucose transport deficient and complemented with the Plasmodium falciparum hexose transporter. Activity is measured by DNA content using SYBR green in vitro
[3] = target: Glucose transporter (Leishmania mexicana) (UniProt O61059); experiment: ST_JUDE_LEISH: Cytotoxicity at 2uM final concentration against transgenic Leishmania Mexicana promastigotes LmGT2 that are glucose transport deficient and complemented with the L. Mexicana glucose transporter 2. Activity is measured by DNA content using SYBR green in vitro

| SMILES | inhibition [1] [%] | inhibition [2] [%] | inhibition [3] [%] |
| --- | --- | --- | --- |
| COc1ccc(-c2ccccc2CNC2Cc3ccccc3C2)cc1S(=O)(=O)NCCN1CCCC1 | 2.56 | 0.5 | 2.53 |
| COc1cc(O)c2c(=O)c(OC)c(-c3cccc(Cl)c3OCC(=O)O)oc2c1OC | -2.29 | -1.48 | -0.46 |
| CC(C)(CNCc1ccc(Cl)c(Cl)c1)c1nc(-c2ccc(Cl)c(O)c2)c(-c2ccncc2)[nH]1 | 0.8 | 3.02 | 4.37 |
| CN(C)CCCN(C)C(=O)c1cc2cc(-c3ccccc3)ccc2n1S(=O)(=O)c1ccccc1 | 5.31 | -2.36 | -0.41 |
| O=C(NCCc1cccc(F)c1)c1cc(Br)cc(N2CCN(c3ccncc3)CC2)c1 | 6.76 | 5.57 | 3.44 |
| CCCCc1nc2nc(N)nc(N)c2cc1CCC | 1.72 | 6.46 | 1.5 |
| COc1ccc(NC(=O)[C@H](CC(C)C)Nc2cc(C)nc(NCc3ccccc3C)n2)cc1 | 1.76 | 2.18 | 0.33 |
| CC(C)Nc1nc(NC2CCCCC2)nc(N2CCCCCCC2)n1 | 19.3 | 17.4 | 11.6 |
| COC(=O)c1cc(OC2CCOC2=O)cc2c1OC(C)(C)O2 (stereo not drawn) | 10.9 | 12.7 | 8.43 |
| Cc1cccc2nc(-c3cccc(-c4ccc(NC(=O)c5ccncc5)cc4)c3)[nH]c12 | 2.81 | 2.24 | 2 |
| CN(Cc1cccc(O)c1)C1CCCN(c2cc(NC(=O)c3ccc(F)cc3)ccn2)C1 (stereo not drawn) | 3.85 | 6.05 | 5.91 |
| O=C(CCN1C(=O)c2ccccc2C1=O)N1CCN(CC=Cc2ccccc2)CC1 | -1.54 | -1.32 | -1.76 |
| COCCOC(=O)C(=O)c1c(-c2ccccc2)c(-c2ccc(OC)c(OC)c2)c2c3cc(OC)c(OC)cc3ccn12 | 4.89 | 2.7 | 1.72 |
| O=C(CCc1c[nH]cn1)Nc1ccc(-c2ccc(-c3nc4cc(F)ccc4[nH]3)cc2)cc1 | 1.4 | 1.73 | 1.81 |
| CN1CCC(NCc2cccc(-c3cccc(-c4nc5cc(C(F)(F)F)ccc5[nH]4)c3)c2)CC1 | 2.34 | 0.79 | 1.42 |
| O=C(Nc1ccc2c(c1)CCN2C1CCN(Cc2cc(F)cc(F)c2F)C1)c1ccco1 (stereo not drawn) | 1.75 | 2.07 | 3.47 |
| Cc1cc(NC(=O)c2coc3cc(F)c(N4CC(C)N(C)C(C)C4)cc23)ccc1-n1ccnc1 (stereo not drawn) | 2.32 | 1.16 | -1.58 |
| O=C(/C=C/c1ccc(-c2ccccc2)cc1)NCCCCCN1CCC(c2c[nH]c3ccccc23)CC1 | 0.3 | 4.35 | -1.76 |

| SMILES | inhibition [1] [%] | inhibition [2] [%] | inhibition [3] [%] |
| --- | --- | --- | --- |
| O=C(CCC1CCCC1)N(Cc1ccc(-c2ccc(CNCCc3ccccn3)cc2)cc1)CC1CCCCN1 (stereo not drawn) | 15.2 | 4.22 | 1.88 |
| CN(C)CCN(C)Cc1ccc(-c2ccc(NC(=O)c3cccc(Cl)c3)cc2)cc1 | 7.23 | 6.44 | 6.55 |
| O=C(CNC(=O)c1ccc(O)cc1)Nc1ccc(-c2cccc(-c3nc4cc(C(F)(F)F)ccc4[nH]3)c2)cc1 | 8.61 | 8.61 | 8.38 |
| Cc1ccc(O)c(CN2CCCC(COC(c3ccc(F)cc3)c3ccc(F)cc3)C2)c1 (stereo not drawn) | 2.33 | -0.35 | -4.12 |
| Cn1nc(C(F)(F)F)cc1-c1ccc(C(=O)Nc2ccc3c(c2)CNCC3(C)C)s1 | 4.85 | 0.03 | 2.34 |
| CCCc1cc(NC2CCN(C)CC2)nc(Nc2ccc(F)cc2)n1 | 10 | 6.83 | 5.22 |
| COc1ccc2nccc(N(C)CC3(O)CCN(CCc4ccc5c(c4)NC(=O)CS5)CC3)c2n1 | 6.99 | 6.89 | 6.32 |
| O=C(NCc1ccccc1[S+]([O-])c1ccccc1CO)C(F)(F)F (stereo not drawn) | -1.33 | -0.32 | 0.55 |
| COc1ccc(NC(=O)/C=C/c2ccc(-c3ccccc3)cc2)cc1N1CCN(C)CC1 | 2.62 | 3.25 | 0.83 |
| CCc1cn2c3c(cc(C(=O)N[C@@H](Cc4ccccc4)[C@H](O)CNCc4ccc(C)cc4)cc13)N(C)S(=O)(=O)CC2 | -0.24 | 1.57 | 0.38 |
| CC(C)(C)NCC(O)COc1ccc(Cl)cc1C1=NNC(=O)CC1 (stereo not drawn) | 1.53 | 1.45 | 0.82 |
| CC1CN(Cc2cccc(-c3ccc(-c4nc5ccccc5[nH]4)cc3)c2)CC(C)O1 (stereo not drawn) | 3.06 | 4.42 | 2.3 |
| O=c1cc(NCCCCNCc2ccc(Br)c(Br)c2)[nH]c2ccccc12 | 0.91 | 0.5 | -4.13 |
| COc1cc2nc(NCCc3ccccc3)nc(NCc3cc(C)no3)c2cc1OC | 4.85 | 4.61 | 2.42 |
| CCc1cccc(NC(=O)c2ccc(CN3CCCN(CC4CCCCC4)CC3)cc2)c1 | 10.3 | 10 | 13.4 |
| Clc1ccc2c(NCCCCCCCCNc3ccnc4cc(Cl)ccc34)ccnc2c1 | 2.99 | 1.53 | 1.88 |
| COc1ccc(CNCc2cccc(-c3csc(-c4nc5ccccc5[nH]4)c3)c2)cc1 | -1.65 | -1.34 | 2.49 |
| Cc1cccc2nc(-c3ccc(-c4cccc(CNCCNC(=O)c5ccnn5C)c4)cc3)[nH]c12 | 0.53 | 1.5 | -3.68 |
